BLM helicase inh: Bloom syndrome helicase (human) inhibition; P54132; recombinant BLM DNA unwinding, fluorescence dequenching; Potency, µM (titrated, usually from 56.1 µM), for inactives: top-dose activity change, negative = inhibition, most hits filed as inhibitors; hit rate 0.2% among 350,000; AID 2528;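 note: plate controls were vehicle for no effect and no enzyme for full effect; nearly all actives have a fitted effect of over 35% in size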
PGK inhibitor: blocks T. brucei phosphoglycerate kinase; PGK/GAPDH coupled, Kinase-Glo luminescence, 60 min; Potency, µM (series often up to 57.5 µM), for the others: at the highest dose activity change, negative = inhibition, actives largely listed as inhibitors; hit rate 0.043% among 380,000; AID 602233; note: nearly all actives have a fitted effect of over 60% in size
Target sequence (P07378 whole entry, looked up): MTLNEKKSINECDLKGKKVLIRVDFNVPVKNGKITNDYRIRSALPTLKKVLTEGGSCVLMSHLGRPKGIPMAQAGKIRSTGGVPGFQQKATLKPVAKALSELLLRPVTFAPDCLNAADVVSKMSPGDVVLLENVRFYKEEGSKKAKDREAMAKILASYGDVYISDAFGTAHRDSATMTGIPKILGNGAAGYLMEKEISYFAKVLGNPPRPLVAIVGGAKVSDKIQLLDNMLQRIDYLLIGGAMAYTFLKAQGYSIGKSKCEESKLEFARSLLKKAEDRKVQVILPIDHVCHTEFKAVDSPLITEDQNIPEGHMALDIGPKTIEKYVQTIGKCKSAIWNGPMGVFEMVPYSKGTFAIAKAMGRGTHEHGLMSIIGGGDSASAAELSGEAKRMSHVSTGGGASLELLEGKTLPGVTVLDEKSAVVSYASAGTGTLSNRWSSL
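Luminescent ATP detection (Kinase-Glo Plus) follows a 60-minute room-temperature incubation, with wells lacking PGK as controls. Buffer: 100 mM TEA (pH 7.6), 5 mM MgCl2, 0.01% Tween-20. Coupling enzyme GAPDH (100 nM final) supplies unstable 1,3-BPG in-well.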
GLS inh: blocks human kidney-isoform glutaminase activity. O94925. GLS enzymatic activity, qHTS titration. Potency, µM (top dose mostly 45.5 µM), inactives show top-dose activity change, negative = inhibition, hits mostly inhibitors. hit rate 0.21% among 410,000. AID 624170
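hKGA; 45 mM KH2PO4 pH 8.2 + 0.02% Tween-20; cpd via pin tool; 1 mM Gln soln; GluOx/HRP/Amplex Red; RT 30 min; fluor. t0 & final.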
RECQ1 inh: RECQ1 (human) helicase inhibition; Potency, µM (top dose mostly 57.3 µM), inactives show at the top dose activity, negative = inhibition, usual class: inhibitors; P46063; RECQ1 DNA unwinding, red fluorescence kinetic read; hit rate 0.54% among 240,000; AID 2549;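 note: plate controls were vehicle for no effect and no enzyme for full effect; nearly all actives have a fitted effect of over 30% in size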
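RECQ1T1 50 nM; forked duplex (20 bp + 30-nt ss tails) 200 nM, ATP 2 mM final; pH 8.0, 2 mM MgCl2, 2.5 ug/ml poly(dI-dC); 15 min compound preincubation; discontinuous kinetic read over 2 h at RT.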
FEN1 inh: blocks human flap endonuclease 1; Potency, µM (top dose mostly 114 µM), inactives show at the top dose activity change, negative = inhibition, most hits filed as inhibitors; Recombinant FEN1 flap cleavage, fluorescence, 15 min; P39748; hit rate 0.35% among 390,000; AID 588795; note: nearly all actives have a fitted effect of over 65% in size
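Nuclease activity of 10 nM FEN1 was measured after 15 min of room-temperature exposure to titrated compounds, by adding 50 nM flap substrate and reading plates at 0 and 15 min.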
APE1 inh-1: blocks human APE1 abasic DNA cleavage; Potency, µM (highest dose often 65.8 µM), inactives show at the top dose activity change, negative = inhibition, actives largely listed as inhibitors; AID 2517; recombinant APE1, TAMRA/BHQ-2 abasic DNA cleavage fluorescence; hit rate 0.35% among 350,000;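 note: plate controls were vehicle for no effect and reference inhibitor for full effect; nearly all actives have a fitted effect of over 55% in size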
Target sequence (P27695 whole entry, looked up): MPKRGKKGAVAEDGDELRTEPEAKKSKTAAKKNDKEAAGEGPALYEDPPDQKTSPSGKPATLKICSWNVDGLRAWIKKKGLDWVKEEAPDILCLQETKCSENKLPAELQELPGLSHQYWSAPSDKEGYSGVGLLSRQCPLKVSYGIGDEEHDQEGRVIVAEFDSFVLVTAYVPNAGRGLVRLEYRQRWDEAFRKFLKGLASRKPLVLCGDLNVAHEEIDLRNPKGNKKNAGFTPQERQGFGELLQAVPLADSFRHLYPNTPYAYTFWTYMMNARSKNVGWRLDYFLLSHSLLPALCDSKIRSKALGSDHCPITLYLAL
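Quantitative HTS: incision of a TAMRA/BHQ-2 double-stranded substrate bearing a tetrahydrofuran abasic site by 0.75 nM APE1 raises fluorescence. Substrate 50 nM final, added after 15 min compound preincubation at room temperature; progress as third-minus-first kinetic read difference.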
APE1 dye cs: displaces fluorescent dye from DNA, flagging APE1 artifacts; shares compounds with APE1 inh-1; DNA fluorescent dye displacement counterscreen, fluorescence; Potency, µM (doses to about 28.5 µM), for inactives: top-dose activity change, negative = inhibition, most hits filed as inhibitors; hit rate 7% among 480; AID 2564;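 note: loss of thiazole orange fluorescence as the dye is displaced from duplex DNA; 0% = ThO with dsDNA and no compound and -100% = ThO without dsDNA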
EndoIV counter: counter-screen for APE1 inhibitors: inhibitors of E. coli endonuclease IV; shares compounds with APE1 inh-1; E. coli Endo IV, fluorogenic AP-site DNA cleavage; Potency, µM (titrated, usually from 27.1 µM), inactives show at the highest dose activity change, negative = inhibition, most hits filed as inhibitors; hit rate 4% among 560; AID 2565;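 note: plate controls were uninhibited enzyme wells for no effect and no enzyme buffer wells for full effect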
APE1 inh-2: APE1 (human) endonuclease inhibition, confirmation | shares compounds with APE1 inh-1 | hit rate 44% among 750 | purified APE1, fluorogenic abasic-site DNA cleavage | Potency, µM (top dose mostly 57.1 µM), for the others: at the highest dose activity change, negative = inhibition, most hits filed as inhibitors | AID 2572; note: nearly all actives have a fitted effect of over 30% in size
APE1 FP: APE1 (human) DNA binding inhibition, fluorescence polarization. shares compounds with APE1 inh-1. APE1 binding to TAMRA-labelled double-stranded DNA, fluorescence polarization displacement. Potency, µM (top dose mostly 28.5 µM), for inactives: at the top dose activity, negative = inhibition, usual class: inhibitors. hit rate 7% among 480
The depositor's hits bear a star; i = inactive; ? = inconclusive; nt = no result given; [ ] = remark or other dose. Sampled rows, rich in hits. Any-hit rate of the full collection: about 0.86%. Calls come from the whole dose curve; as a rule, active = well fitted curve in the direction sought with a large enough effect; inconclusive = small, poorly fitted or top-dose-only effect, or another doubt; inactive = no such curve, though single readings can be large; an effect the other way counts as inactive or inconclusive. Unless noted, % is set by controls: 0 for no effect and ±100 for the full control effect; potency is the fitted concentration of half-maximal effect.

SMILES	BLM helicase inh	PGK inhibitor	GLS inh	RECQ1 inh	FEN1 inh	APE1 inh-1	APE1 dye cs	EndoIV counter	APE1 inh-2	APE1 FP
CC1=CC2=NC(=O)/C(=C\c3ccc(-c4cccc(Cl)c4)o3)C(=N)N2O1	-15%	2%	-3%	-3%	3%	-1%	nt	nt	nt	nt
Cc1ccc(NC(=O)CN2C(=O)S/C(=C\c3ccc(-c4cccc(C(=O)O)c4C)o3)C2=O)cc1	1%	nt	nt	?	nt	?	nt	nt	40µM*	nt
CC(Oc1ccccc1)C(=O)N[C@@H]1C(=O)N2C(C(=O)O)C(C)(C)S[C@H]12 (stereo partly specified)	nt	nt	nt	nt	0%	nt	nt	nt	nt	nt
CN(C)C(=O)Nc1ccc(Cl)c(Cl)c1	3%	nt	-1%	i	nt	?	-3%[57.1 µM]	20%[57.1 µM]	32µM*	10%[57.1 µM]
COc1cccc2c(SCC(=O)N/N=C/c3ccc(O)c(O)c3)cc(C)nc12	?	?	?	25µM*	?	8.9µM*	-26%	93%	5µM*	-7%
O=c1cc(CCl)nc2sc3ccccc3n12	-11%	-8%	-21%	-16%	-1%	?	nt	nt	?	nt
O=c1c(O)cc(C2Oc3cc(O)cc(O)c3CC2O)cc2c(C3Oc4cc(O)cc(O)c4CC3O)cc(O)c(O)c12 (stereo unspecified)	28µM*	nt	nt	3.2µM*	nt	0.5µM*	nt	?	2.5µM*	nt
CN(CC(=O)NC(=O)NCc1ccco1)Cc1nc2ccccc2c(=O)[nH]1	?	-16%	-26%	-30%	-20%	20µM*	?	9%	?	?
COc1cc(CC2COC(c3ccc(O)c(OC)c3)C2COC(C)=O)ccc1O (stereo unspecified)	25µM*	?	11µM*	25µM*	56µM*	4µM*	1%	3%	10µM*	-9%
CCN(CC)Cc1cc(O)c(CN(CC)CC)cc1O	-2%	-26%	16µM*	25µM*	?	6.3µM*	nt	nt	?	nt
O=C(Nc1ccc2oc(-c3ccncc3)nc2c1)c1ccc(F)cc1	-18%	-4%	-6%	-5%	16%	5%	nt	nt	?	nt
Nc1ccn([C@@H]2O[C@H](CO)[C@@H](O)C2O)c(=O)n1 (stereo partly specified)	3%	-11%	-15%	-10%	-2%	-3%	-3%[57.1 µM]	22%[57.1 µM]	-6%	7%[57.1 µM]
O=C(CSc1nnc(-c2cccc([S+](=O)([O-])N3CCCC3)c2)n1-c1ccccc1)Nc1cccc(F)c1	nt	nt	nt	nt	nt	40%	nt	nt	nt	nt
COC(=O)c1ccc(=O)c2nc3/c(=C/O)c(O)cc(=O)c3[nH]c12	18µM*	-8%	5µM*	?	40µM*	?	?	?	?	-28%
CC1(CC(=O)N/N=C/c2cc([N+](=O)[O-])c(O)cc2O)OCCO1	-10%	-13%	0%	-27%	-32%	14µM*	?	-4%	13µM*	?
O=C(NCc1ccco1)c1cnc2ccccn2c1=O	0%	-7%	-13%	-13%	-9%	1%	nt	nt	nt	nt
CCCCC#Cc1ccccc1CC(=O)Nc1ccccc1	-3%	-4%	-9%	-4%	-15%	3%	nt	nt	?	nt
Cc1ccc(C(=O)O)cc1-c1ccc(/C=C2/NC(=O)N(c3ccccc3)C2=O)o1	12%	?	?	18µM*	?	11µM*	-9%	32%	?	-8%
c1cncc(-c2nc(-c3ccco3)cs2)c1	-21%	2%	5%	-15%	-13%	25µM*	-10%	0%	-10%[24.4 µM]	?
Cc1oc2ncnc(N3CCCCC3)c2c1C(=O)Nc1cccc(Cl)c1C	-4%	-8%	-8%	nt	7%	nt	nt	nt	nt	nt
COc1cc(O)cc2cc3c(c(O)c12)C(=O)CC(C)(O)O3 (stereo unspecified)	-18%	-5%	10%	-7%	?	?	19%	5%	14µM*	?
O[C@@](CCN1CCCCC1)(c1ccccc1)C1CCCCC1	-2%[21.4 µM]	nt	nt	4%[25.9 µM]	nt	-72%[21 µM]	-3%	17%	2%[24.4 µM]	?
Fc1ccc(N2N=C(c3cccs3)CC2c2ccccc2)cc1 (stereo unspecified)	-11%	i	-6%	-10%	-13%	4%	nt	nt	-26%	nt
O=C(Cn1c(=O)n(Cc2ccco2)c(=O)c2c3c(sc21)CCCCC3)c1ccccc1	-22%	i	-11%	-28%	5%	?	?	-6%	-23%[24.4 µM]	5%
Cc1cc(C=O)c(C)n1-c1cccc(C(=O)O)c1	4%	-5%	-14%	-18%	2%	22µM*	1%	3%	16µM*	2%
Cc1ccc(C(=O)N/N=C/c2ccc3c(c2)OCO3)o1	-2%	-14%	1%	2%	4%	1%	nt	nt	nt	nt
CC[N+]1(CC(=O)c2cccs2)CCCCC1	nt	nt	nt	nt	19%	nt	nt	nt	nt	nt
Cc1nc(N=Nc2cc(S(=O)(=O)O)c3cc([N+](=O)[O-])cc(S(=O)(=O)O)c3c2)c(COP(=O)(O)O)c(C=O)c1O	72%	nt	nt	?	7.5µM*	2.5µM*	nt	25µM*	1.1µM*	nt
